Test results reported in ChEMBL document CHEMBL3988442, “University of Dundee, Small-Polar-MMV Screening Library” (2021).

What was measured:
[1] = molecular target: T1, Aspartate--tRNA(Asp/Asn) ligase (Mycobacterium tuberculosis (strain ATCC 25618 / H37Rv)) (UniProt P9WFW3); assay: Assay for Asp RNA synthetase-1 from Mycobacterium tuberculosis; assay type: functional; set-up: scale not given: direction of the effect not stated beside the values; details: 30 µM; further: in the data most compounds retested in dose-response had high values
T1 sequence (whole entry): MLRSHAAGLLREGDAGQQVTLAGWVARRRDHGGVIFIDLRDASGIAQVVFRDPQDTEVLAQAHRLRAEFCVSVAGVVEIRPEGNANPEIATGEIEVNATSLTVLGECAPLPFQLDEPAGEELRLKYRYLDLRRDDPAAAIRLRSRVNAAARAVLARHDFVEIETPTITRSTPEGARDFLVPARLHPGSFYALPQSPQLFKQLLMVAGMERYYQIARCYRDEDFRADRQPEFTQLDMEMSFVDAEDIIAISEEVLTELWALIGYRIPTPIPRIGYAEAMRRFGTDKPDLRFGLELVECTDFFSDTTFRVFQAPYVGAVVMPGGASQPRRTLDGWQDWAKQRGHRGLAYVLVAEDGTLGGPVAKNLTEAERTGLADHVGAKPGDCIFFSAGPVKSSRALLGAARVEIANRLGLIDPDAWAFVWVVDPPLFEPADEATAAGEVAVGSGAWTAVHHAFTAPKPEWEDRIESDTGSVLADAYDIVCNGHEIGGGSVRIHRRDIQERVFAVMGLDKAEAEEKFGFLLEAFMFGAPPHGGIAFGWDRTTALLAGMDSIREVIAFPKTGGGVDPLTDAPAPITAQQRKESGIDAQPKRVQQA

[2] = molecular target: Shiga toxin 2 (Escherichia coli O157:H7) (UniProt P09385+P09386); assay: E. coli 0.157:H7 Shiga Toxin SOP - stx2 screening assay; assay type: functional; set-up: scale not given: direction of the effect not stated beside the values; details: 30 µM

| SMILES | Percent Effect [1] [%] | Percent Effect [2] [%] |
| --- | --- | --- |
| Cc1nc(C)n(CC2CCCN2CCOc2ccc(C#N)cc2)n1 (configuration not stated) | -3.28 | -0.486 |
| CN(C)C1CCN(C(=O)NCc2ccc(Cn3cncn3)cc2)CC1 | -3.07 | -19.9 |
| N#Cc1ccccc1OCCN1CCCC1Cn1cccn1 (configuration not stated) | -0.558 | 2.91 |
| Cc1csc(N2CCCN(Cc3noc(C)n3)CC2)n1 | 1.56 | -19.8 |
| NC(=O)C1CCN(Cn2nc(-c3ccccc3)oc2=O)CC1 | 9.54 | -53.5 |
| CC(C)c1noc(C(C)N2CCN(Cc3ccco3)CC2)n1 (configuration not stated) | 0.141 | 13.9 |
| CC(=O)N1CCN(C(=O)CN2CCc3c(ncn3C3CC3)C2)CC1 | 1.82 | -27.5 |
| O=C(c1cnccn1)N1C[C@@H]2CC[C@H](C1)N(C(=O)Cc1ccsc1)C2 | -3.45 | -38.6 |
| O=C(CN(Cc1ccccc1)CC1CCOCC1)Nc1nccs1 | 2.07 | -19 |
| Cc1ccccc1Cc1cnc(NC(=O)C2CNC(=O)N2)s1 (configuration not stated) | 6.1 | 3.51 |
| CN(Cc1ncc[nH]1)S(=O)(=O)c1cccc(C(=O)N2CCOCC2)c1 | 8.16 | -12.2 |
| Cc1ccc(CN2CCCn3c(nc(CN4CCCC4)cc3=O)C2)s1 | 4.32 | 7.63 |
| COCCCN(C)C1CCCN(Cc2noc(C)n2)C1 (configuration not stated) | -3.09 | -16.4 |
| CCN(CC)C(=O)c1ccn(COc2ccccc2)n1 | -2.64 | 4.36 |
| COCCN1CCC(CNC(=O)C2(c3cc(C)cc(C)c3)CCC2)C1 (configuration not stated) | -0.337 | 20.8 |
| Cc1cc(C(C)NC(=O)N2CCC(n3cncn3)CC2)c(C)s1 (configuration not stated) | 0.6 | 6.48 |
| Cc1noc(C)c1-c1cncc(C2CCCN2Cc2ccncc2)n1 (configuration not stated) | 1.92 | -6.19 |
| O=c1n(CCSCc2ccccc2F)nc2ccccn12 | 0.461 | 20.1 |
| Cc1ncsc1C(=O)NCCn1nc(C2CCNC2)c2cccnc21 (configuration not stated) | -3.63 | -7 |
| Cc1nc2ccnn2c(C)c1CCC(=O)N1CCC(C(N)=O)CC1 | 0 | 13.3 |
| COCCNC(=O)[C@H]1CN(Cc2nccs2)C[C@H]2OCC[C@@H]12 | -4.08 | 1.98 |
| CCn1cc(NC(=O)NCC(O)CN2CCCCC2)cn1 (configuration not stated) | -0.173 | 21.2 |

| SMILES | Percent Effect [1] [%] | Percent Effect [2] [%] |
| --- | --- | --- |
| Cc1n[nH]cc1CNc1ccc2c(c1)N(C(=O)OC(C)(C)C)CCC2 | 6.33 | -17.7 |
| CC(c1ccc(Cl)cc1)N1CCN(CCNS(C)(=O)=O)CC1 (configuration not stated) | 1.42 | -11.7 |
| CCNc1cc2c(nn1)CCN(C(=O)CC1CCCCC1)C2 | -7.97 | -4.17 |
| CN1CCN(C(=O)NC2CC2)Cc2cccnc21 | 8.44 | -32.5 |
| CC(C)(NCC(=O)NCC(F)(F)F)c1ccc2c(c1)OCCO2 | -0.335 | 22.1 |
| CNc1cc2c(nn1)CCN(C(=O)c1cccc3c1OCO3)C2 | -7.31 | 1.76 |
| Nc1nc(C2CCN(C(=O)c3cscn3)CC2)cs1 | 2.54 | -10.9 |
| C1CCCN(c2nc(C3CC3)ns2)CC1 | -2.7 | -28.7 |
| CC1=N[C@@]2(CC[C@@H]3CN(Cc4ccccc4F)C[C@@H]32)C(=O)N1CC1CC1 | -6.8 | -2.95 |
| O=C(Cn1cc(C(=O)O)ccc1=O)Nc1ccc(Cl)cc1F | -4.96 | -33.4 |
| O=C(C1=CCCCC1)N1CCC2(CC1)COC(COc1ccccn1)C2 (configuration not stated) | 0.351 | -19.1 |
| CN(C)c1cc2c(nn1)CCN(C(=O)Cc1noc3ccccc13)C2 | 0.589 | -8.79 |
| CNc1nc2c(s1)C(c1c(F)cccc1Cl)CC(=O)N2 (configuration not stated) | 61.3 | 3.13 |
| CC(C)(C(=O)NCC(N)=O)c1ccccc1F | -1.56 | -19.3 |
| Cc1nc([C@@H]2C[C@@H]3CCN(C(=O)Cc4ccsc4)C[C@H]3O2)no1 | -2.49 | 2.89 |
| CC(=O)N1CCCC1c1cc(N2CCN(C3CCCC3)CC2)cc(C)n1 (configuration not stated) | -4.16 | 5 |
| COCC1c2c(cnn2C)CCN1Cc1ccoc1 (configuration not stated) | 2.94 | -3.41 |
| CCn1nc(CC(C)C)cc1C(=O)NCCn1cccc1 | 3.71 | -3.77 |
| CN(C)C(=O)CN1CCCCC1c1nc(N)ncc1-c1ccccc1 (configuration not stated) | -1.04 | 1.46 |
| O=C(CCc1cc2n(n1)CCCN(C(=O)c1ccccn1)C2)NC1CC1 | -1.14 | 9.76 |
| Cc1cncc(C2CCCN(Cc3cccn3C)C2)n1 (configuration not stated) | 0.162 | 10.2 |
| COCc1ccccc1C(=O)N1CCCC(n2nc(C)cc2C)C1 (configuration not stated) | -2.97 | -10.9 |

| SMILES | Percent Effect [1] [%] | Percent Effect [2] [%] |
| --- | --- | --- |
| Cc1cccc2cc(CNCCCN3CCOCC3)c(=O)[nH]c12 | 0.253 | -27.9 |
| Cc1cc(C)n(C2CN(CC(O)c3ccc(F)cc3)C2)n1 (configuration not stated) | 2.19 | 6.15 |
| Cc1noc([C@@]23CCO[C@@H]2CCN(CC2CCOCC2)C3)n1 | 6.14 | -16.8 |
| O=C(c1csc(-c2cccs2)n1)N1CCCC1Cn1cccn1 (configuration not stated) | 3.15 | 37.2 |
| Cc1ccc(C(=O)N2CCC3(CCC(=O)N(CC(N)=O)C3)CC2)c(O)c1 | -0.585 | -12.4 |
| CCCc1cc(C(=O)N(C)Cc2cnc3ccccc3n2)n(C)n1 | 8.2 | -6.99 |
| CCOc1ccc(Cl)cc1CNCCCn1ccnc1 | 0.842 | -32.5 |
| c1cncc(OCc2nnn3c2CN(Cc2ccsc2)CCC3)c1 | -0.204 | -23 |
| CCc1ncncc1C(=O)N1CCN(Cc2ccco2)CC1 | 3.68 | 8.73 |
| CCc1nc(C2CCCN2C(=O)CCNS(C)(=O)=O)no1 (configuration not stated) | -7.34 | -0.995 |
| OCc1ccc(Cl)c(NCc2cccnc2)c1 | 1.83 | -19.3 |
| Cc1noc(C)c1CNC(=O)N1CCC(C(O)c2ccccc2)CC1 (configuration not stated) | -2.1 | -19.9 |
| N#Cc1cccnc1NCCNC(=O)N1CCCSCC1 | 0.546 | 12.8 |
| Cc1cc(C[S+]([O-])CC(=O)NCc2cccs2)no1 (configuration not stated) | -0.395 | 9.34 |
| CNS(=O)(=O)c1ccc(C(=O)NC2CCOc3ccccc32)o1 (configuration not stated) | -4.13 | 5.97 |
| Cc1nn(C)c(C)c1C1CCCN1Cc1noc(C2CC2)n1 (configuration not stated) | 6.1 | 16.3 |
| CC(=O)c1ccccc1C(=O)NCC1(CO)CC1 | 2.82 | -19.8 |
| O=C(C1CCC1)N1CCn2c(COc3ncccn3)nnc2C1 | -0.503 | -1.29 |
| Cc1nc(C2CCCCN2C(=O)c2ccccc2)ncc1C(=O)N(C)C (configuration not stated) | -6.63 | -5.42 |
| CN(C)C(=O)CCCNC(=O)C(c1cccc(F)c1)N(C)C (configuration not stated) | -1.57 | -24.8 |
| COCCNC(=O)CN1CCN(c2nc(C)cs2)C(C)C1 (configuration not stated) | -0.728 | -15.9 |
| Cc1cc(-c2ccc(C(=O)O)cc2)nc(C2CCCN(C(C)C)C2)n1 (configuration not stated) | -0.0735 | -2.97 |

| SMILES | Percent Effect [1] [%] | Percent Effect [2] [%] |
| --- | --- | --- |
| Cc1nc(N2CCCC2)nc2c1CN(C(=O)N1CCOCC1)CC2 | 0.478 | -3.98 |
| CC(C)c1csc(C2CCCN(C(=O)Cn3ccccc3=O)C2)n1 (configuration not stated) | -3.63 | -29.5 |
| COc1cccc2cc(CNC(=O)N3CCCC(O)C3)oc12 (configuration not stated) | -4.17 | -15.3 |
| CCOCC(O)CN1CCN(C(=O)c2cc(F)ccc2C)CC1 (configuration not stated) | -0.759 | 9.83 |
| CCc1noc(C2CCCCN2C(=O)c2ccn(C3CCCC3)n2)n1 (configuration not stated) | -5.11 | -5.88 |
| O=C(CSc1ccncc1)N1C[C@H]2CC[C@@H]1CN(Cc1cccnc1)C2 | 2.67 | -11.3 |
| Cn1cnc2c1C(COCC1CC1)CN(Cc1ccsc1)C2 (configuration not stated) | 5.14 | -1.62 |
| O=C(NCc1ccc(OCC2CC2)nc1)c1c(F)cccc1F | -0.03 | 0.72 |
| Cc1cc(CN2Cc3ccccc3CC2c2nnc(C)o2)on1 (configuration not stated) | -0.894 | 8.24 |
| CC(Oc1ccccc1C(F)(F)F)C(=O)NCCC(=O)N(C)C (configuration not stated) | -1.14 | 8.25 |
| c1csc(CN2Cc3nccn3CC(Cn3cncn3)C2)n1 (configuration not stated) | -2.48 | -4.98 |
| Cc1oc(C)c(C(=O)NCc2cccc(NC(=O)CN(C)C)c2)c1C | -5.4 | -39.7 |
| CC(C)N1CCC(CNCc2c[nH]nc2C(C)(C)C)C1 (configuration not stated) | 7.32 | 11.2 |
| FC1(F)CCN(Cc2ccccn2)CC12CCN(c1cccnc1)C2 (configuration not stated) | 1.08 | -6.96 |
| Cc1cc(C)n(CC2CCCN2C(=O)CCCNc2ncccn2)n1 (configuration not stated) | -2.92 | 26.1 |
| Cc1nc(C)n(CC2CN(CC(=O)Nc3nccs3)CCO2)n1 (configuration not stated) | -3.2 | 0.609 |
| Cc1oc(C(=O)O)cc1S(=O)(=O)Nc1ccc(Cl)c(F)c1 | 1.64 | 16.3 |
| CCN(C1CCS(=O)(=O)C1)S(=O)(=O)c1cccc2cc(C)cnc12 (configuration not stated) | -1.66 | 30.4 |
| CCOC1CCCN(C(=O)c2sccc2-n2cnnn2)C1 (configuration not stated) | -4.21 | -8.57 |
| COc1ccccc1N1CCC(CNCc2cccc(C#N)c2)C1 (configuration not stated) | 13.3 | 2 |
